Data published in PubChem BioAssay.
Active and inactive are the calls of the source.

How the values were obtained:
[1] = binders of probe aFSTL3 on microarray, primary screen, stem cell growth factor project, biochemical, small-molecule microarray, fluorescence 635/667 (AID 1064); details: higher = more signal;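 note: measures binding of the biotinylated anti-FSTL3 antibody to printed compounds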
[2] = binders from COS7 lysate, DM2A8 probe, primary screen, torsin A project, cell lysate, small-molecule microarray, fluorescence 635/667 (AID 1065); details: higher = more signal, COS7 lysate expressing mutant human TOR1A
[3] = binders of probe aFGF2 on microarray, primary screen, stem cell growth factor project, biochemical, small-molecule microarray, fluorescence 635/667 (AID 1067); details: higher = more signal;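 note: measures binding of biotinylated aFGF2 protein to printed compounds on slides; z-score merges feature fluorescence and signal-to-noise across triplicate slides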
[4] = binders of probe aFGF10 on microarray, primary screen, stem cell growth factor project, biochemical, small-molecule microarray, fluorescence 635/667 (AID 1071); details: higher = more signal;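 note: score merges 667 nm spot intensity and signal to noise from triplicate slides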
[5] = target: Neurogenic locus notch homolog protein 2 (Homo sapiens) (UniProt Q04721); experiment: Notch2 binders on small-molecule microarrays, primary screen, biochemical, small-molecule microarray, 635 nm fluorescence, stem cell growth factors (AID 1073); details: Notch2 binding, higher = more signal
[6] = target: Pro-neuregulin-1, membrane-bound isoform (Homo sapiens) (UniProt Q02297); experiment: NRG1 binders on small-molecule microarrays, primary screen, psychiatric disease protein project, biochemical, small-molecule microarray, fluorescence 635/667 (AID 1075); details: NRG1 binding, 635 nm fluorescence, higher = more signal;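 note: score combines 667 nm spot fluorescence with signal to noise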
[7] = test system: Neuregulin-1 EGF-like domain; experiment: binders of neuregulin-1 EGF-like domain, primary screen, biochemical, small-molecule microarray, 635 nm fluorescence (AID 1081); details: small-molecule microarray binding, higher = more signal;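 note: binding of the protein to compounds printed on small-molecule microarray slides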
[8] = FRG1 promoter luciferase signal modulators, primary screen, FRG1 inhibition for FSHD, cell-based, C2C12 myotubes, firefly/Renilla luciferase, luminescence (AID 1084); details: higher = more signal, called active from +8 up or from −8 down
[9] = binders of probe aFST on microarray, primary screen, stem cell growth factor project, biochemical, small-molecule microarray, fluorescence 635/667 (AID 1086); details: higher = more signal;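 note: score merges 667 nm fluorescence with signal-to-noise of each printed compound spot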
[10] = binders of probe aHhip on microarray, primary screen, stem cell growth factor project, biochemical, small-molecule microarray, fluorescence 635/667 (AID 1087); details: higher = more signal;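 note: score merges spot fluorescence at 667nm with spot signal to noise ratio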
[11] = test system: PRMT1 (protein arginine N-methyltransferase 1); experiment: PRMT1 binders on small-molecule microarrays, primary screen, biochemical, small-molecule microarray, 635 nm fluorescence (AID 1088); details: small-molecule microarray binding, higher = more signal;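 note: binding of Prmt1 protein to compounds spotted on small-molecule microarray slides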
[12] = yeast growth modulation, basal conditions, primary screen, YJM789 clinical isolate, OD600, 24 h (AID 1089);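 note: growth of clinical yeast isolate S. cerevisiae YJM 789 seeded 1000 cells per well; test concentration not given here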; details: S. cerevisiae YJM789 growth, higher = more signal, called active from +8 up or from −8 down
[13] = fission yeast growth modulation, primary screen, strain 972, OD600, 24 h, no modulator (AID 1090);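 note: basal condition with compound alone and no growth modifier present; test concentration not given here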; details: S. pombe 972 growth, higher = more signal, called active from +8 up or from −8 down
[14] = S. cerevisiae growth modulation with rapamycin, primary screen, strain BY4716, OD600, 96 h (AID 1091); details: higher = more signal, called active from +8 up or from −8 down; note: test concentration not given here
[15] = target: Torsin-1A-interacting protein 2 (Homo sapiens) (UniProt Q8NFQ8); experiment: LULL1 binders on small-molecule microarray, primary screen, cell lysate, human LULL1 lysate, 635/667 nm fluorescence (AID 1092); details: hLULL1 lysate binding, 635 nm fluorescence, higher = more signal;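 note: probe is lysate of COS7 cells overexpressing human LULL1; score merges per-feature 667 nm fluorescence with signal-to-noise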
[16] = E. coli growth modulation, two-sided OD650, primary screen, E. coli filamentation project, strain DRC41, 24 h (AID 1093); details: OD650, 24 h, higher = more signal, called active from +8 up or from −8 down;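 note: MC1000 strain lacking acrAB efflux and sulA so SOS filamentation is blocked; test concentration not given here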
[17] = small-molecule microarray binders of probe aLefty2, primary screen, biochemical, biotinylated probe, 635/667 nm fluorescence (AID 1094); details: higher = more signal;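 note: score merges spot fluorescence near 667 nm with spot signal-to-noise ratio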
[18] = test system: Noggin (protein binding on small-molecule microarray); experiment: Noggin binders on small-molecule microarray, primary screen, biochemical, 635/667 nm fluorescence (AID 1095); details: 635 nm fluorescence, higher = more signal;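 note: score merges 667 nm feature fluorescence with signal to noise over triplicate slides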
[19] = target: Neurogenic locus notch homolog protein 3 (Homo sapiens) (UniProt Q9UM47); experiment: NOTCH3 binders on small-molecule microarray, primary screen, biochemical, 635/667 nm fluorescence (AID 1096); details: NOTCH3 binding, 635 nm fluorescence, higher = more signal
[20] = small-molecule microarray binders of probe aEGFR, primary screen, biochemical, biotinylated probe, 635/667 nm fluorescence (AID 1097); details: higher = more signal;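 note: probe is a biotinylated anti-EGFR antibody binding compounds printed on slides; score combines fluorescence near 667 nm and signal to noise of each spot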

Torsin-1A-interacting protein 2 (Homo sapiens), sequence (Q8NFQ8 whole entry, looked up): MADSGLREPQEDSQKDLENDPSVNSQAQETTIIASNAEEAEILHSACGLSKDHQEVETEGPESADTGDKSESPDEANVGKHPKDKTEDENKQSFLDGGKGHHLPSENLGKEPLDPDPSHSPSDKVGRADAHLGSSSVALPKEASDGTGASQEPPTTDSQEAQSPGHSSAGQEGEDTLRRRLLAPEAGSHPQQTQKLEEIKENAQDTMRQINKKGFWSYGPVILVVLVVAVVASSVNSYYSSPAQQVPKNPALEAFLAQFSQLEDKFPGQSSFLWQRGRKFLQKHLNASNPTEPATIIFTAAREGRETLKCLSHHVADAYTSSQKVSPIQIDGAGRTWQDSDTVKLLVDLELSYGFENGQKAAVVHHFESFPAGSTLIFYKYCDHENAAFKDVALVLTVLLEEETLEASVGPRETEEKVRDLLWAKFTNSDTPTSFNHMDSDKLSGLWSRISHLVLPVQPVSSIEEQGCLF
Pro-neuregulin-1, membrane-bound isoform (Homo sapiens), sequence (Q02297 whole entry, looked up, the tested form may be a part, canonical isoform): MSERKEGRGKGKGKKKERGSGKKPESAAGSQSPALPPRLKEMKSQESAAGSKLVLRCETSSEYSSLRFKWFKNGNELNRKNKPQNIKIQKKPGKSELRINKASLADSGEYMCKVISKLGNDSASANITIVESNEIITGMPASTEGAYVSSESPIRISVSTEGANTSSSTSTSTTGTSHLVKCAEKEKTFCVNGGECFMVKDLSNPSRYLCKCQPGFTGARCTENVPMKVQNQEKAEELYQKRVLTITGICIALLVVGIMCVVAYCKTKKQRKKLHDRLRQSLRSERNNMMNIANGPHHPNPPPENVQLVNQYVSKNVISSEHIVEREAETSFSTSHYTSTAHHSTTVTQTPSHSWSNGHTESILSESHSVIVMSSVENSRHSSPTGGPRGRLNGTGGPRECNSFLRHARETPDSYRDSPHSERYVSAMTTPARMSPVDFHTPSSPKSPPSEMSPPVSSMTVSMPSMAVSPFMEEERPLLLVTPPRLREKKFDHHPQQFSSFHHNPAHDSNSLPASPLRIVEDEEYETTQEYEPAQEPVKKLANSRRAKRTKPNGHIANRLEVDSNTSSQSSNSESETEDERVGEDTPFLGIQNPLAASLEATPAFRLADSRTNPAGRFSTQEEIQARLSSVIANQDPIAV
Neurogenic locus notch homolog protein 2 (Homo sapiens), sequence (Q04721 whole entry, looked up, canonical isoform): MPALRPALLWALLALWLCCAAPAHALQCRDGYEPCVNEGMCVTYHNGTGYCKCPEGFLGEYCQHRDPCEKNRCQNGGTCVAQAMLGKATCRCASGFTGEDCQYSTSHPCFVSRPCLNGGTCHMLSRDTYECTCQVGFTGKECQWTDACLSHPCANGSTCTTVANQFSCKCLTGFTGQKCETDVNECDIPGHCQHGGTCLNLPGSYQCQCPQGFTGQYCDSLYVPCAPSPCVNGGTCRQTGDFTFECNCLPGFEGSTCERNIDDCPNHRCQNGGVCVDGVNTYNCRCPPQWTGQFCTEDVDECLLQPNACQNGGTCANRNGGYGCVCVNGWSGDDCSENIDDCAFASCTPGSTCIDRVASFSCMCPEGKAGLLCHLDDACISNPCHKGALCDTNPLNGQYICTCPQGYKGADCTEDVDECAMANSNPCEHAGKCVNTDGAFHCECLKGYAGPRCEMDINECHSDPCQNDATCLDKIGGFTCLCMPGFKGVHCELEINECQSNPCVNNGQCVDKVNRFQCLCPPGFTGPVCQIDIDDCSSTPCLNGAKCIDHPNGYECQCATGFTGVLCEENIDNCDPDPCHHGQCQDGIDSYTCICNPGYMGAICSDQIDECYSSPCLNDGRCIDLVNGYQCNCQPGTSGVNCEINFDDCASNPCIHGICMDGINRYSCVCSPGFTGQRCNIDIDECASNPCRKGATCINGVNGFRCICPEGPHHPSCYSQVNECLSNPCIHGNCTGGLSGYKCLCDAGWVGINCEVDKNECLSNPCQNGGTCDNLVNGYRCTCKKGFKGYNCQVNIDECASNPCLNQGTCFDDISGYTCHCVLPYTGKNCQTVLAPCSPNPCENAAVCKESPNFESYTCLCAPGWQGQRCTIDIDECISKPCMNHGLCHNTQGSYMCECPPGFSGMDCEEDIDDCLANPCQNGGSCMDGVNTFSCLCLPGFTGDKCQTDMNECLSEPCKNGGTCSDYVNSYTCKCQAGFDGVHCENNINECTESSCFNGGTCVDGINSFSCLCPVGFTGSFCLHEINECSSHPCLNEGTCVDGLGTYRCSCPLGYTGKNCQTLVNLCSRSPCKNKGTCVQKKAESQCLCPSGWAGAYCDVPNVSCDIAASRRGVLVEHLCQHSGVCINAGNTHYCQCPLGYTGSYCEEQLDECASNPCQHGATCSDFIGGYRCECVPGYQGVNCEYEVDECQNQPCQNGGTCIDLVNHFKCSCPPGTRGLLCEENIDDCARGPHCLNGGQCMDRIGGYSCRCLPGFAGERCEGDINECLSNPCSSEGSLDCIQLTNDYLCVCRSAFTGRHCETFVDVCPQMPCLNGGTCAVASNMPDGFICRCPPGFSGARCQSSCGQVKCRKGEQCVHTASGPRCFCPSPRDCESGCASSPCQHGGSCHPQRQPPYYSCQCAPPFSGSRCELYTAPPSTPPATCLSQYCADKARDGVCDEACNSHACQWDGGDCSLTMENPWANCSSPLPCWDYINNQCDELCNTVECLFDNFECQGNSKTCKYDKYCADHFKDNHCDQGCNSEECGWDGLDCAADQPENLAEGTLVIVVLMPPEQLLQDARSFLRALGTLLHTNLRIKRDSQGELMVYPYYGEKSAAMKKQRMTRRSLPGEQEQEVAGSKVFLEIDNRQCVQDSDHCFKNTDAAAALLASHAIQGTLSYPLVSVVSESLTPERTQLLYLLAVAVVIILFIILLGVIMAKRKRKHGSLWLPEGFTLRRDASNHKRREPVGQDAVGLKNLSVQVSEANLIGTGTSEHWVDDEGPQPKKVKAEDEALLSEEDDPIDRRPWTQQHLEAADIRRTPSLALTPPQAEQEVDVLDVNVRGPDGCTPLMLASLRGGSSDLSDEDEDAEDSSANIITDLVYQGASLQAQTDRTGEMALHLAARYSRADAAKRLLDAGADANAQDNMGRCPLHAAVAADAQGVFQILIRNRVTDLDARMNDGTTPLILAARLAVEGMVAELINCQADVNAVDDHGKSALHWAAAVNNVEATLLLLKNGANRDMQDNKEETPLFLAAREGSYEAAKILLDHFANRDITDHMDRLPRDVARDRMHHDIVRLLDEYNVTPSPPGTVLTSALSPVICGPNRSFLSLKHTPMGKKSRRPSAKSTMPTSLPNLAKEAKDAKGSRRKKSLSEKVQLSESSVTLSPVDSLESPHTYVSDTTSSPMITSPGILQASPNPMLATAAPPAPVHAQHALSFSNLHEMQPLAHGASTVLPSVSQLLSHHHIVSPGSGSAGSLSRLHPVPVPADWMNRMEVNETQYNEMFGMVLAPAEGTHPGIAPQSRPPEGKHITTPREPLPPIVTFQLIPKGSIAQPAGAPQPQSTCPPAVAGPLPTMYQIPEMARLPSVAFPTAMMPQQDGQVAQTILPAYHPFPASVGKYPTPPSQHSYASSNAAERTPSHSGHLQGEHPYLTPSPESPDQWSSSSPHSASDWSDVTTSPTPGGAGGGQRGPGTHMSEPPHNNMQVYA

Structure (SMILES)	composite z-score [1]	composite z-score [2]	composite z-score [3]	composite z-score [4]	composite z-score [5]	composite z-score [6]	composite z-score [7]	z-score [8]	composite z-score [9]	composite z-score [10]	composite z-score [11]	z-score [12]	z-score [13]	z-score [14]	composite z-score [15]	z-score [16]	composite z-score [17]	composite z-score [18]	composite z-score [19]	composite z-score [20]
COc1ccc(CCNC(=O)[C@@]2(Sc3ccc(C)cc3)CC(=O)N(C(C)C)[C@@H]2c2ccc(CO)cc2)cc1	1.09	0.53	-0.129	-0.0606	-1.35	0.871	0.401	-0.921 (inactive)	-0.686	0.021	0.633	0.956 (inactive)	0.0503 (inactive)	0.088 (inactive)	2.09	-0.015 (inactive)	0.0507	-1.4	-1.15	-0.249
C=CC[C@]1(C(=O)NCc2ccccc2)COC(c2ccc(OCCCO)cc2)=N1	2.17	2.12	-0.008	-0.588	-0.813	1.09	0.521	0.235 (inactive)	0.946	-0.335	0.822	-1.4 (inactive)	-4.95 (inactive)	-1.22 (inactive)	2.87	1.34 (inactive)	0.843	-1	-0.447	-0.0675
COCCOC(=O)N1C(=O)[C@@]2(c3cc(C#CCCO)ccc31)[C@H](C(=O)N1CCN(c3ncccn3)CC1)[C@H]1C(=O)O[C@H](c3ccccc3)[C@H](c3ccccc3)N1[C@@H]2c1ccc(O)cc1	-0.782	0.219	0.0243	0.534	0.376	0.926	1.24	-1.3 (inactive)	-0.3	-0.367	1.54	0.114 (inactive)	-0.161 (inactive)	1.63 (inactive)	2.04	1.49 (inactive)	-0.299	0.865	0.945	-0.219
CC(=O)c1ccc(C(O)C2C=CC3C(=O)N(C)C(=O)C3N2NC(=O)OC(C)(C)C)cc1 (stereo not given)	0.301	0.169	0.152	1.13	1.61	2.11	1.35	0.929 (inactive)	0.948	-0.154	1.54	0.269 (inactive)	1.08 (inactive)	1.59 (inactive)	3.47	-1.24 (inactive)	0.236	-0.465	1.11	0.357
CN(C)C(=O)[C@@]1(CCS(=O)(=O)c2ccccc2)N=C(c2ccc(OCCCO)cc2)O[C@H]1c1ccccc1N=[N+]=[N-]	-0.35	0.259	0.167	0.792	1.32	1.55	0.551	0.401 (inactive)	1.49	-0.0994	1.55	-1.01 (inactive)	-0.173 (inactive)	0.914 (inactive)	3.1	0.635 (inactive)	0.0554	0.987	1.11	-0.0168
